Measured values as given in PubChem BioAssay (Tox21).
Values joined by “and” are separate entries in the source; they are usually repeats but may differ in a detail not shown here. Equal entries are not always repeated. Unmarked numbers belong to inactive results. Results filed as inconclusive are left out. A call without a number means that no potency is given here. Active and inactive are the calls of the source. Unless noted, the call rests on the fitted dose curve; in most records, active means well fitted curve in the direction sought with a large enough effect in the repeat runs; inconclusive means weak or mixed curves; inactive means no such curve, though single readings can be large; an effect the other way counts as inactive or inconclusive.

What was measured:
[1] = Caspase-3/7 induction in HepG2 cells by small molecules, qHTS assay (AID 1346978); further: nearly all actives have a fitted effect of over 15% in size; further: potency means the concentration at half of the fitted maximal effect
Outline: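 Wild-type HepG2 cells (2,000/well) were settled 5 h at 37 C, 5% CO2, then exposed to compounds in DMSO for 17 h. Caspase-3/7 activity was read by luminescence 30 min after adding Caspase-Glo 3/7 reagent at room temperature.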

[2] = Caspase-3/7 induction in CHO-K1 cells by small molecules, qHTS assay (AID 1346980); further: nearly all actives have a fitted effect of over 15% in size; further: potency means the concentration at half of the fitted maximal effect
Outline: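 Wild-type cells were seeded at 1,500 per well and settled 5 hr at 37 C, 5% CO2, then exposed to DMSO-dissolved compounds for 17 hr. Caspase-Glo 3/7 reagent was added, and luminescence was read after 30min at room temperature.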

[3] = Caspase-3/7 induction in HepG2 cells by small molecules, qHTS cell viability counter screen (AID 1346981); further: nearly all actives have a fitted effect of over 30% in size; further: potency means the concentration at half of the fitted maximal effect
Outline: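 Cell viability is measured as a cytotoxicity counter screen alongside the Caspase-Glo 3/7 readout in identical wells. Wild-type HepG2 cells are treated with test compounds for 16 hr at 37 C before CellTiter-Fluor addition and a 1-hr incubation.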

[4] = target: Nuclear receptor subfamily 1 group I member 2 (Homo sapiens) (UniProt O75469); experiment: Human pregnane X receptor (PXR) small molecule agonists, qHTS assay (AID 1346982); further: nearly all actives have a fitted effect of over 35% in size; further: potency means the concentration at half of the fitted maximal effect
Outline: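 Cells: HepG2 stably carrying PXR-Luc. Medium held 5% charcoal-stripped FBS. Compounds in DMSO added after 5 hr plating, incubated 24 hr, then luminescence quantified with ONE-Glo.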

[5] = target: Acetylcholinesterase (Homo sapiens) (UniProt P22303); experiment: Acetylcholinesterase (AChE) small molecule antagonists: colormetric cell-based qHTS assay (AID 1347395; calls by dose curve; further: nearly all actives have a fitted effect of over 30% in size; further: potency means the concentration at half of the fitted maximal effect)
Outline: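 Colorimetric readout: DTNB quantifies thiocholine from acetylthiocholine hydrolysed by endogenous AChE of SH-SY5Y cells (2,000/well, plated overnight). Compound pretreatment 30 min, substrate incubation 90 min, both 37 C.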

[6] = target: Nuclear receptor subfamily 1 group I member 2 (Rattus norvegicus) (UniProt Q9R1A7); experiment: Rat pregnane X receptor (rPXR) activation by small molecules, qHTS assay (AID 1346983); conditions: rPXR luciferase reporter cells, One-Glo luminescence, 24 h; max activation: stronger effect = higher value; further: nearly all actives have a fitted effect of over 20% in size
Outline: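 Cell-based rPXR luciferase reporter assay, 2,000 cells per well, rested 5hr at 37 C before compound addition in DMSO, then 24 hr at 37 C. One-Glo reagent was added and luminescence read after 30 min at room temperature.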

[7] = target: Nuclear receptor subfamily 1 group I member 2 (Homo sapiens) (UniProt O75469); experiment: CYP3A4 induction through human pregnane X receptor (PXR) by small molecules, qHTS assay (AID 1346984); further: nearly all actives have a fitted effect of over 40% in size; further: potency means the concentration at half of the fitted maximal effect
Outline: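 Quantitative HTS in DPX-2 cells, i.e. HepG2 transfected with PXR response element and CYP3A4-promoter luciferase. Compounds in DMSO incubated 24hr at 37C; then P450-Glo CYP3A4 substrate, 3uM final, 3hr; One-Glo luminescence.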

[8] = target: Nuclear receptor subfamily 1 group I member 2 (Homo sapiens) (UniProt O75469); experiment: Human pregnane X receptor (PXR) activation by small molecules, qHTS assay (AID 1346985); further: nearly all actives have a fitted effect of over 40% in size; further: potency means the concentration at half of the fitted maximal effect
Outline: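 DPX-2 cells (HepG2 co-transfected with a PXR response element and a CYP3A4-promoter luciferase construct) were seeded at 2,000 per well, rested 5 hr at 37C, then exposed to DMSO-dissolved compounds for 24 hr. Activation was read as luciferase luminescence.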

[9] = Caspase-3/7 induction in CHO-K1 cells by small molecules, qHTS cell viability counter screen (AID 1346979); further: potency means the concentration at half of the fitted maximal effect; nearly all actives have a fitted effect of over 35% in size
Outline: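 Cytotoxicity counter screen: CellTiter-Fluor added to compound-treated wild-type CHO-K1 cells at 16 h (37C, 5% CO2), fluorescence measured 1 h later; same wells as caspase-3/7 measurement.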

Chain of Nuclear receptor subfamily 1 group I member 2 (Homo sapiens) (O75469 whole entry, looked up): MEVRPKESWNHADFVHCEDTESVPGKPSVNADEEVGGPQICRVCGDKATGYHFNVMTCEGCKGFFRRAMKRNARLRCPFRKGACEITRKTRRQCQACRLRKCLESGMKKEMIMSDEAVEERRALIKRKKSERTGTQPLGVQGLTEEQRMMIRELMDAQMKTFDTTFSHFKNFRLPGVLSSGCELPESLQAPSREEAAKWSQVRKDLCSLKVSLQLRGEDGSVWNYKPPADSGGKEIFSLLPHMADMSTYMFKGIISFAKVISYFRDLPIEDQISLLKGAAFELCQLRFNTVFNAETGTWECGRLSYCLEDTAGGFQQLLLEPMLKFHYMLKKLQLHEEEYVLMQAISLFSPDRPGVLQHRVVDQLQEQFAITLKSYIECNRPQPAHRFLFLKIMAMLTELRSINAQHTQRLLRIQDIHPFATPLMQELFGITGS
Chain of Nuclear receptor subfamily 1 group I member 2 (Rattus norvegicus) (Q9R1A7 whole entry, looked up): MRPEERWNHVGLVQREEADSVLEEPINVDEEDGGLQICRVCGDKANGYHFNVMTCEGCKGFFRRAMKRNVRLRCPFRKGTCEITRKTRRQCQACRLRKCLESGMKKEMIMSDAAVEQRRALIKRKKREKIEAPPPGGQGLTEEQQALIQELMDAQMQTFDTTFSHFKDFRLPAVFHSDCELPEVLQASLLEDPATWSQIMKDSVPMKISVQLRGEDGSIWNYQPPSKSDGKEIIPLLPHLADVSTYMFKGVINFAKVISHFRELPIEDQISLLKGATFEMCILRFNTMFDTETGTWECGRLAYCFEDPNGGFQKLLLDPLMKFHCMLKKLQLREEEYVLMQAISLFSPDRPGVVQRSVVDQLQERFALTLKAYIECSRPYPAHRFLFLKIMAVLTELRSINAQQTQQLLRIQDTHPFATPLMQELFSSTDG
Chain of Acetylcholinesterase (Homo sapiens) (P22303 whole entry, looked up): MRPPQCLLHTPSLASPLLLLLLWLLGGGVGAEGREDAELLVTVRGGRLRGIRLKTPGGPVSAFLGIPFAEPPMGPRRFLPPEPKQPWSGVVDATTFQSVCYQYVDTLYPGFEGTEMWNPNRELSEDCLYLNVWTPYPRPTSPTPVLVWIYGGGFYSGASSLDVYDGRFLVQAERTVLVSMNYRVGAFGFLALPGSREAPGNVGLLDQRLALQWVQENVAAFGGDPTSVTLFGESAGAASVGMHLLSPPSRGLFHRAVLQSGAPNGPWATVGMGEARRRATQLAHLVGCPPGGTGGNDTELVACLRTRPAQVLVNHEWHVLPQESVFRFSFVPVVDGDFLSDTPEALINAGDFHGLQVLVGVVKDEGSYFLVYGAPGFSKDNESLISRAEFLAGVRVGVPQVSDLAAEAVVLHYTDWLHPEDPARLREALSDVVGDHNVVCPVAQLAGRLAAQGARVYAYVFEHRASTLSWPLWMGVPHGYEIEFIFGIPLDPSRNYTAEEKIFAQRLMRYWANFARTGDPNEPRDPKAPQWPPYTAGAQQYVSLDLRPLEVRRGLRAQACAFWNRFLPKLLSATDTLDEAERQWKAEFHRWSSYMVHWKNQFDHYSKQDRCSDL

Row | Compound | Potency [1] | Potency [2] | Potency [3] | Potency [4] | Potency [5] | max activation [6] | Potency [7] | Potency [8] | Potency [9]
1 | COc1ccc2[nH]cc(CCN(C(C)C)C(C)C)c2c1 | inactive | inactive | inactive | inactive | – | – | – | – | –
2 | CNC(=O)CSP(=O)(OC)OC | inactive | inactive | inactive | inactive | – | – | – | – | –
3 | Nc1nc(N)c(N)c(N)n1 | inactive | inactive | – | inactive | inactive | – | – | – | –
4 | CCOP(=O)(Sc1ccccc1)Sc1ccccc1 | inactive | inactive | inactive | 34.4 µM (active) | 3.99 µM (active) | – | – | – | –
5 | Cc1ccccc1OP(=O)(Oc1ccccc1C)Oc1ccccc1C | inactive | inactive | inactive | – | inactive | – | – | – | –
6 | CCOP(=S)(OCC)SC(CCl)N1C(=O)c2ccccc2C1=O (stereo unspecified) | inactive | inactive | inactive | 4.33 µM (active) | 31.7 µM (active) | – | – | – | –
7 | Nc1ccc(Cl)cc1C(=O)c1ccccc1F | inactive | inactive | – | 29.8 µM (active) | inactive | – | – | – | –
8 | CC1=C2C[C@H]3[C@@H](CC=C4C[C@@H](O)CC[C@@]43C)[C@@H]2CC[C@]12O[C@@H]1C[C@H](C)CN[C@H]1[C@H]2C | inactive | inactive | – | inactive | inactive | – | – | – | –
9 | Clc1ccc(C(c2ccc(Cl)cc2)C(Cl)Cl)cc1 | inactive | – | inactive | – | inactive | – | – | – | –
10 | Oc1ccc2[nH]cc(CCCCN3CC=C(c4ccccc4)CC3)c2c1 | inactive | inactive | – | – | – | 4.09% | – | – | –
11 | COc1nc(C)nc(NC(=O)NS(=O)(=O)c2ccccc2Cl)n1 | inactive | inactive | inactive | inactive | inactive | – | – | – | –
12 | CCN(CC)Cc1nccn1-c1ccc([N+](=O)[O-])cc1C(=O)c1ccccc1Cl | inactive | inactive | – | – | inactive | – | – | – | –
13 | O=S1OCC2C(CO1)C1(Cl)C(Cl)=C(Cl)C2(Cl)C1(Cl)Cl (stereo unspecified) | – | inactive | – | – | inactive | – | – | – | –
14 | CCc1cccc(C)c1N(C(=O)CCl)[C@@H](C)COC | inactive | inactive | inactive | 7.7 µM (active) | inactive | – | – | – | –
15 | CCC1COC(Cn2cncn2)(c2ccc(Cl)cc2Cl)O1 (stereo unspecified) | inactive | inactive | inactive | 19.3 µM (active) | inactive | – | – | – | –
16 | S=C=NCCc1ccccc1 | inactive | inactive | inactive | 54.6 µM (active) | inactive | – | – | – | –
17 | CCCCCCCc1ccc(O)cc1 | – | inactive | – | 61.1 µM (active) | inactive | – | – | – | –
18 | CO/N=C(\C(=O)OC)c1ccccc1CO/N=C(\C)c1cccc(C(F)(F)F)c1 | inactive | inactive | – | 0.686 µM (active) | inactive | – | – | – | –
19 | CN1C2CCC(C)(C)C1CC(OC(=O)C(O)(c1cccs1)c1cccs1)C2 (stereo unspecified) | inactive | inactive | inactive | – | inactive | – | – | – | –
20 | CN1C(=O)[C@@H](NC(=O)c2cc3ccccc3[nH]2)N=C(c2ccccc2)c2ccccc21 | inactive | – | inactive | inactive | inactive | -0.0388% | inactive | inactive | –

Row | Compound | Potency [1] | Potency [2] | Potency [3] | Potency [4] | Potency [5] | max activation [6] | Potency [7] | Potency [8] | Potency [9]
21 | C[C@]12Cc3cn[nH]c3C[C@@H]1CC[C@@H]1[C@@H]2CC[C@@]2(C)[C@H]1CC[C@]2(C)O | inactive | inactive | inactive | 9.44 µM (active) | inactive | – | – | – | –
22 | CCCCCCC[CH2][Sn]([Cl])([Cl])[CH2]CCCCCCC | – | 68.5 µM (active) | inactive | – | inactive | – | – | – | 54.4 µM (active)
23 | Clc1ccc(C(Cl)(Cl)Cl)cc1Cl | – | inactive | – | 30 µM (active) | inactive | – | – | – | –
24 | CCN(CC)CCN1C(=O)CN=C(c2ccccc2F)c2cc(Cl)ccc21 | inactive | inactive | inactive | 13.3 µM (active) | inactive | 8.1% | inactive | 14.1 µM (active) | –
25 | CC(C)(C)c1ccc(OP(=O)(Oc2ccccc2)Oc2ccccc2)cc1 | inactive | inactive | inactive | 13.8 µM (active) | 31.9 µM (active) | – | – | – | –
26 | ClC1=C(Cl)[C@]2(Cl)[C@@H]3[C@H]4C[C@H]([C@@H]5O[C@H]45)[C@@H]3[C@@]1(Cl)C2(Cl)Cl | inactive | inactive | inactive | 5.44 µM (active) | inactive | – | inactive | 25.1 µM (active) | –
27 | C[C@]12C/C(=C/O)C(=O)C[C@@H]1CC[C@@H]1[C@@H]2CC[C@@]2(C)[C@H]1CC[C@]2(C)O | inactive | inactive | inactive | – | inactive | 1.42% | – | – | –
28 | c1ccc(N=NNc2ccccc2)cc1 | inactive | inactive | 28.3 µM (active) | 31.7 µM (active) and 30.6 µM (active) | inactive | – | – | – | –
29 | Cc1cc(C2CC2)nc(Nc2ccccc2)n1 | inactive | inactive | inactive | 54.5 µM (active) | inactive | – | – | – | –
30 | CN1CCc2cc(Cl)c(O)cc2[C@H]2c3ccccc3CC[C@@H]21 | inactive | inactive | – | inactive | – | 0.833% | 2.24 µM (active) | 2.24 µM (active) | –
31 | CCOP(=O)(OCC)Oc1nc(Cl)c(Cl)cc1Cl | inactive | inactive | inactive | 54.2 µM (active) | – | – | – | – | –
32 | Cc1c([N+](=O)[O-])c(C)c([N+](=O)[O-])c(C(C)(C)C)c1[N+](=O)[O-] | inactive | inactive | inactive | – | inactive | – | – | – | –
33 | C=Cc1cccc(CCl)c1 | inactive | inactive | – | inactive | inactive | – | – | – | –
34 | C[C@H]1[C@H](c2ccc(Cl)cc2)SC(=O)N1C(=O)NC1CCCCC1 | inactive | inactive | inactive | 6.86 µM (active) | inactive | – | – | – | –
35 | C#CCC1=C(C)C(OC(=O)C2C(C=C(C)C)C2(C)C)CC1=O (stereo unspecified) | inactive | inactive | inactive | 10.8 µM (active) | inactive | – | – | – | –
36 | O=C(O)[C@H](O)[C@@H](O)C(=O)O | inactive | inactive | inactive | – | inactive | – | – | – | –
37 | CC1(C)C(C=C(Cl)Cl)C1C(=O)OC(C#N)c1ccc(F)c(Oc2ccccc2)c1 (stereo unspecified) | inactive | inactive | inactive | inactive | inactive | – | – | – | –
38 | N#CCCl | inactive | inactive | inactive | inactive | inactive | – | – | – | –
39 | Brc1cccc(-c2ccccc2)c1 | inactive | inactive | inactive | 24.5 µM (active) | inactive | – | – | – | –
40 | Cc1ccc2cc3c(ccc4ccccc43)c3c2c1CC3 | 6.13 µM (active) | inactive | – | 6.13 µM (active) | inactive | – | – | – | –
